Where two headings read alike, the source gives them in different places. The whole screen tested about 13,000 compounds, of which about 3,200 (25%) showed an effect of 50% or more. The list shows a part of the results.
Tested on: P. falciparum stage V gametocytes
Parameters: BacTiter-Glo ATP luminescence viability of purified stage V gametocytes in 384-well plates, per cent inhibition versus DMSO
Conditions: 48 h, 5 µM, inhibitor

Structure (SMILES) | % Inhibition [%] | % Inhibition (% Inhibition) [%]
CC1(C)N=C(N)N=C(N)N1OCCSc1ccccc1 [TCMDC-131670] | -8.546 | 
Cc1ccc2nc(C)cc(NN=Cc3ccccc3Cl)c2c1 [TCMDC-142062] | -47.12 | 
C=CCc1cccc(C)c1OCCCON1C(N)=NC(N)=NC1(C)C [TCMDC-131307] | 8.677 | 
Oc1ccc(CCNCCCCCCNCCc2ccc(Cl)cc2)c(Cl)c1O [TCMDC-131266] | 111.4 | 
COc1ccc(-c2nc3cccnc3n2CC(=O)Nc2cc(Cl)c(Cl)cc2Cl)c(OC)c1 [TCMDC-135101] | 5.638 | 
O=C(NCC1CCN(Cc2cccc(F)c2)C1)c1cc(-c2cccc(C(F)(F)F)c2)cs1 (stereo not drawn) [TCMDC-134480] | 4.488 | 
C[C@H](Cc1ccc(Oc2ccc(C[C@@H](C)NC[C@H](O)c3cccc(Cl)c3)cc2)cc1)NC[C@H](O)c1cccc(Cl)c1 [TCMDC-131560] | 108 | 
CCN(CCCN1CCCCC1)c1nc(C)cc(Nc2ccc(Cl)cc2)n1 [TCMDC-137045] | 21.21 | 
CCCNCc1ccc(-c2ccc(CN(CCOC)C(=O)c3cscn3)cc2)nc1 [TCMDC-141525] | 101.5 | 
CS(=O)(=O)O.Nc1nc(NCC2CCC(CNS(=O)(=O)c3cccc4ccccc34)CC2)nc2ccccc12 (stereo not drawn) [TCMDC-124251] | -1.432 | 
C=CCOC(=O)N1CCC(CNCc2cccc(-c3ccc(-c4nc5cc(C(F)(F)F)ccc5[nH]4)cc3)c2)C1.O=C(O)C(F)(F)F (stereo not drawn) [TCMDC-133042] | -7.537 | 
C[C@@H](N)C#Cc1cc2c(Nc3ccc(OCc4cccc(F)c4)c(Cl)c3)ncnc2s1 [TCMDC-134655] | 18.43 | 
COc1ccc(Nc2ncc3c(-c4cccc(NC(=O)c5ccc(N)cc5)c4)c[nH]c3n2)cc1OC [TCMDC-135250] | -78.65 | 
O=C(NCCCCN1CCCC2c3ccc(O)cc3CCC21)c1ccc(-c2ccccc2)cc1 (stereo not drawn) [TCMDC-139084] |  | -62.82
N#CCCn1nc(-c2ccc(Cl)cc2)c2c(c1=O)CCCC2 [TCMDC-123668] | -3.378 | 
Cc1ccc(C(=O)Nc2ccc(C)c(OC3CCN(CCC(C)C)C3)c2)cc1 (stereo not drawn) [TCMDC-133981] | -13.13 | 
Cc1ccc(Cn2ncc(N3CCC(N)CC3)c(Cl)c2=O)cc1NC(=O)Nc1ccc(-c2ccccc2)cc1 [TCMDC-141932] | 107.1 | 
O=S(=O)(NCCN1CCCC1)c1cccc(-c2ccc(CNCc3ccsc3)cc2)c1 [TCMDC-132290] | 92.71 | 
O=C(Cc1c[nH]cn1)Nc1ccc(-c2ccc(-c3nc4ccccc4[nH]3)s2)cc1 [TCMDC-136939] | -25.08 | 
Cc1ccc(CN=C(N)NC(=O)c2nc(Cl)c(NCc3ccc(Cl)cc3)nc2N)c(C)c1 [TCMDC-138938] | 26.05 | 
CCn1c(-c2nonc2N)nc2c(-c3cccc(NC(=O)Nc4cccc(OC)c4)c3)ncc(OCCCN)c21 [TCMDC-136180] | 96.94 | 
Cn1c(=N)cc(-c2cccc(I)c2)c2c(=O)[nH]c(N)nc21 [TCMDC-137835] | 7.838 | 
Clc1ccc(CNc2nc(NCCc3cnc[nH]3)nc(NC3CCCCC3)n2)cc1 [TCMDC-139734] | -12.92 | 
COc1ccc2nccc([C@@H](O)CN3CCC(NCc4ccc5c(n4)NCCC5)CC3)c2c1 [TCMDC-141460] | 44.65 | 

Structure (SMILES) | % Inhibition [%] | % Inhibition (% Inhibition) [%]
Cc1noc(C)c1-c1ccc2c(Nc3ccc(C#N)cc3)c(C(N)=O)cnc2c1 [TCMDC-136029] | 27.78 | 
CCOC(=O)CCCc1cc(NC2CCN(C)CC2)nc(Nc2ccc(C)cc2)n1 [TCMDC-134016] | -52.81 | 
Cc1cc(N[C@@H](Cc2ccccc2)C(=O)NCCOc2ccccc2)nc(NCCc2ccccn2)n1 [TCMDC-134748] | 75.62 | 
O=S(=O)(NCCN1CCCC1)c1ccc(-c2cccc(CNC3Cc4ccccc4C3)c2)cc1F [TCMDC-132221] | 86.87 | 
COC(=O)c1cc(C(O)CNC(C)CCCc2ccccc2)ccc1O (stereo not drawn) [TCMDC-131241] | -5.82 | 
Cc1ccc2ccccc2c1CCCON1C(N)=NC(N)=NC1(C)C [TCMDC-131758] | 22.75 | 
Cc1ccc(N2C(N)=NC(N)=NC2c2ccccc2)cc1 (stereo not drawn) [TCMDC-123675] | 47.57 | 
CC(=O)c1ccc(-c2ccc(C(=O)NCCCCN3CCC(c4ccc5c(c4OCC(N)=O)CCCC5)CC3)cc2)s1 [TCMDC-134174] | -29.18 | 
O=C(Cc1ccsc1)NCC(c1ccccc1Cl)c1c[nH]c2ccccc12 (stereo not drawn) [TCMDC-125251] | 11.67 | 
CO/C(=C\C=C\c1cc2cc(Cl)ccc2[nH]1)C(=O)NCCCN1CCN(c2cc(Cl)ccc2OC)CC1 [TCMDC-139242] | 50.82 | 
Cc1cc(C)cc(-n2c(C)cc(/C=C3\SC(=Nc4ccc(Cl)cc4)NC3=O)c2C)c1 [TCMDC-124103] | 64.96 | 
COc1ccc(C(=O)c2ccc3[nH]cc(C4=CCN(C)CC4)c3c2)cc1 [TCMDC-137276] | -3.804 | 
CCN(CC)CCN(Cc1ccc(-c2ccc(C(F)(F)F)cc2)cc1)C(=O)Cn1c(CCc2cccc(F)c2F)nc(=O)c2ccc(C(F)(F)F)cc21 [TCMDC-141071] | 34.24 | 
Nc1nc(N)c2c(n1)CCC(c1ccccc1)C2 (stereo not drawn) [TCMDC-137806] | -20.76 | 
CC(CNC(=O)[C@H]1CNCCN1C(=O)CCCc1ccccc1)c1ccccc1 (stereo partly drawn) [TCMDC-141268] | 55.69 | 
COC(=O)c1cc(OC2CCOC2=O)cc2c1OC(C)(C)O2 (stereo not drawn) [TCMDC-131234] | 42.88 | 
CC(C)N1CCC(Oc2ccc(CN3CCN(C(c4ccccc4)c4ccc(Cl)cc4)CC3)cc2)CC1 (stereo not drawn) [TCMDC-132411] | 68.21 | 
NC(N)=Nc1nc(-c2ccc(NCc3ccc(CNc4cccc(-c5csc(N=C(N)N)n5)c4)cc3)cc2)cs1 [TCMDC-140699] | 83.03 | 
COCCCn1c(=N)c(C(=O)NCCc2ccc(OC)cc2)cc2c(=O)n3cccc(C)c3nc21 [TCMDC-125085] | 9.799 | 
Cc1noc(C)c1C(=O)N1CCc2cc3nccc(N4CCN5CCC[C@H]5C4)c3cc21 [TCMDC-140041] | -37.7 | 
CC(=O)Nc1ccc(NC(=O)c2cc(-c3cc(Cl)ccc3O)n[nH]2)cc1 [TCMDC-125476] | 83.42 | 
Cc1nc2ccccc2c(=O)n1NCc1ccc(Cl)c(Cl)c1 [TCMDC-131405] | 15.32 | 
COc1ccc2nccc(NC(=O)C3(O)CCC(NCc4ncc5c(c4Cl)OCCO5)CC3)c2n1 (stereo not drawn) [TCMDC-141562] | 2.096 | 
COc1ccc(CNCc2cccc(-c3ccc(-c4nc5c(C)cccc5[nH]4)cc3)c2)cc1 [TCMDC-132726] | -14.09 | 

Structure (SMILES) | % Inhibition [%] | % Inhibition (% Inhibition) [%]
Cc1ccc(Cn2cnc3cc(C(=O)Nc4ccc(-c5ccc(CN(C)C)cc5)cc4)ccc3c2=O)o1 [TCMDC-132364] | 111.6 | 
O=C(/C=C/c1ccc2ccccc2c1)NC1CCC(CN2CCC(c3c[nH]c4ccccc34)CC2)CC1 (stereo not drawn) [TCMDC-139707] | 26.41 | 
O=C(Nc1cccc(-c2csc(-c3nc4ccccc4[nH]3)c2)c1)c1ccncc1 [TCMDC-132402] | 13.78 | 
CCOc1cc(C(=O)NCc2cc(Cl)cc(Cl)c2)ccc1-c1nc2ccc(Cl)cc2[nH]1 [TCMDC-140904] | -8.665 | 
O=C(c1ccc(Br)o1)N1N=C(c2cccs2)CC1c1ccc(Br)cc1 (stereo not drawn) [TCMDC-125623] | 10.04 | 
CC(C)(C)Oc1ccc(NC(=O)c2ccccc2O)cc1 [TCMDC-137700] | 29.92 | 
Cc1cc(N[C@@H](Cc2ccccc2)C(=O)NCc2cccs2)nc(NCCOc2ccccc2)n1 [TCMDC-134758] | 28.84 | 
CC1(C)N=C(N)N=C(N)N1c1ccc(Br)cc1 [TCMDC-123959] | 18.18 | 
NCCCNc1nc(Nc2ccc(C(F)(F)F)cc2F)c2c(=O)[nH]ccc2n1 [TCMDC-135056] | 108.1 | 
COCCNC(=O)c1ccc(OC2CCN(Cc3ccc(F)c(F)c3)CC2)c(Cl)c1 [TCMDC-124653] | 4.866 | 
CC(C)(C)OC(=O)NCc1ccc(Nc2nnc(-c3ccc(OCC(=O)NC[C@@H]4CC[C@H]5C[C@@H]4C5(C)C)c([N+](=O)[O-])c3)o2)cc1 [TCMDC-135039] | 110.7 | 
Cc1ccc(Nc2nccc(N(C)c3ccc4c(c3)nc(NC(=O)Cc3ccc(Cl)c(Cl)c3)n4C)n2)cc1S(N)(=O)=O [TCMDC-141965] | -9.254 | 
CCOC(=O)C(CO)NC(=O)c1ccc([N+](=O)[O-])o1 (stereo not drawn) [TCMDC-131608] | 22.85 | 
COc1ccc(C(=O)C2CC2CN2CC=C(c3c[nH]c4cccc(Br)c34)CC2)cc1 (stereo not drawn) [TCMDC-136801] | -30.41 | 
O=C(CCc1cccnc1)Nc1cccc(-c2ccc(-c3nc4ccc(C(F)(F)F)cc4[nH]3)cc2)c1 [TCMDC-132148] | -27.41 | 
N#Cc1ccc(N(CCOc2ccc(Cl)c(F)c2)Cc2ccccc2C(F)(F)F)cc1C(F)(F)F [TCMDC-132797] | -6.991 | 
O=C(NCc1cccc(CN2CCOCC2)c1)c1cc(Br)cc(N2CCN(c3ccncc3)CC2)c1 [TCMDC-135152] | 69.44 | 
CC1(C)N=C(N)N=C(N)N1OCCSc1ccc(Cl)c(Cl)c1 [TCMDC-131704] | 5.969 | 
O=C(Nc1ccc(C(F)(F)F)cc1)NC1CCN(c2ccnc3cc(Cl)ccc23)C1 (stereo not drawn) [TCMDC-133405] | -22.97 | 
Cc1cc(-c2ccc(CNC3CCN(C)CC3)cc2)ccc1S(=O)(=O)NCc1ccccc1 [TCMDC-132474] | 44.56 | 
CO/C(=C\C=C\c1cc2cc(Cl)c(Cl)cc2[nH]1)C(=O)NCCCNCCN(C)c1ccccc1 [TCMDC-139496] | 56.16 | 
COc1ccc(Cn2c(Nc3cccc(C(F)(F)F)c3)nc3cc(C(=O)NC4CC4)cnc32)cc1Cl [TCMDC-138554] | -4.933 | 
NOCCCCOc1ccc(Br)cc1 [TCMDC-131760] | 15.82 | 
CCn1c(SC)nnc1C1CCCN(CC(=O)Nc2nc3ccc(OC)cc3s2)C1 (stereo not drawn) [TCMDC-123539] | 2.495 | 
